In PubChem BioAssay (NCI) one finds growth data, which are given here for 40 compounds.

Values joined by “and” are separate entries in the source; they are usually repeats but may differ in a detail not shown here. Equal entries are not always repeated. The panel holds about 83,000 compounds, 20% with a hit somewhere; the sample as a whole holds those more often.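 Values shown are percent growth following 48 h exposure of cells in 96-well plates to a single concentration of compound; below 10 was considered active.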 Active and inactive are the calls of the source.

The test system of the assay is HL-60(TB) leukemia. Put plainly: NCI-60 one-dose screen, 48 h (100 = growth as untreated, 0 = no growth, -100 = all killed). The following applies: 10 µM unless noted.
In the case of `Cc1nc(Nc2ncc(C(=O)Nc3c(C)cccc3Cl)s2)cc(N2CCN(CCO)CC2)n1`, the growth was 107% (inactive) and 35.7% (inactive).

As to `CC(C)(C)n1cc(-c2ccnc(NCCCNS(=O)(=O)c3ccccc3)c2)c(-c2ccccc2)n1`, the growth was 38.5% (inactive).

Take `COc1ccc(CC(C#N)c2ccc(Cl)cc2)cc1` (stereo not given): the growth was 84% (inactive).

Turning to `O=Cc1c(O)c2ccccc2[nH]c1=O`, the growth was 126% (inactive).

On to `O=C1NC(=O)c2c1c1c3ccccc3ccc1c1[nH]c3ccc(Br)cc3c21`, for which the growth is 18.7% (inactive).

In the case of `S=C1CCSC(=S)N1CCCN1C(=S)CCSC1=S`, the growth is 36.5% (inactive).

For the compound `CNc1cc(-c2cccc(OC(F)(F)F)c2)nc2ccc(N3CCCC3)cc12`, the growth was -43% (active) and -44.1% (active) and 1.92% (active).

Consider `CC(=O)c1cc2c(N)c(C(=O)Nc3ccccc3)sc2nc1C`, for which the growth was 55.6% (inactive).

As to `COc1ccc2sc3cccc(NCCN(C)C)c3c(=O)c2c1`, the growth was -49.5% (active).

`CC1=NC2=CC=CC3=NC(C(Cl)(Cl)Cl)=NC(=N1)N23`: the growth is 25.2% (inactive).

Take `CCOc1ccc(Nc2c3ccccc3nc3ccccc23)cc1`: the growth is 90.2% (inactive) and 8.63% (active) and 8.99% (active).

With `C=C(C)[C@@H]1CC[C@]2(C(=O)NCC#CCN3CCN(C)CC3)CC[C@]3(C)[C@H](CC[C@@H]4[C@@](C)(CCC#N)[C@H](C(=C)C)CC[C@]43C)[C@@H]12`, the growth was 10.9% (inactive).

On to `COc1ccc(-c2ccc(NNC(=O)c3ccc(F)cc3)nn2)cc1OC`, for which the growth was 46.9% (inactive).

`CCOC(=O)NCCc1nc2c([nH]1)c(=O)n(C)c(=O)n2C`: the growth is 124% (inactive).

With `O=C1C2=C(CCN(Cc3ccccc3)C2)N2CCN=C2N1Cc1ccc(F)cc1F`, the growth is 27.8% (inactive).

On to `CC(C)(C)Nc1c(-c2cccs2)nc2ncccn12`, for which the growth was 66.6% (inactive).

As to `C=C1C(=O)O[C@H]2[C@H]1CC/C(COC(=O)NC1CCC(O)CC1)=C\CC[C@@]1(C)O[C@@H]21` (stereo not given in full), the growth is 70.6% (inactive) and 62.5% (inactive).

On to `CN(C=O)c1ccccc1`, for which the growth was 101% (inactive).

As for `Nc1c(C(=O)Nc2ccccc2Cl)sc2nc3c(cc12)C(O)CCC3` (stereo not given), the growth is 0.926% (active).

In the case of `O=C(N=Nc1c(O)[nH]c2ccc(F)cc12)c1cc2ccccc2[nH]1`, the growth is 79.3% (inactive).

As to `CN(Cc1cc(Cl)cc(Cl)c1O)Cc1cc(Cl)cc(Cl)c1O`, the growth was 53.1% (inactive).

On to `COc1ccc(-c2nc(SCC(C)C)nc(N/N=C\c3ccc(F)cc3)c2C#N)cc1`, for which the growth was 83.4% (inactive).

For the compound `O=C(O)CCCCSc1ncnc2nc[nH]c12`, the growth is 103% (inactive).

Take `COc1nc(N(C)O)nc(N(C)O)n1`: the growth was 50.4% (inactive).

For `Nc1nc(SC/C=C/CCl)c2[nH]cnc2n1`, the growth was 97.8% (inactive) and 103% (inactive).

On to `Cc1nc2cncc(C#Cc3cncc(C(=O)Nc4ccc(CN5CCN(C)CC5)c(C(F)(F)F)c4)c3)c2nc1C`, for which the growth was -8.15% (active).

As for `CCN1C(=O)N(CC)C2C1NN=c1s/c(=C\c3ccc(Cl)cc3Cl)c(=O)n12` (stereo not given), the growth was -52.1% (active).

Regarding `O=C(Nc1ccc([N+](=O)[O-])cc1Cl)c1cc(Cl)ccc1O`, the growth is -30.7% (active) and -30.9% (active).

`O=C(O)CCCN1C(=O)C2C3CCC(C3)C2C1=O` (stereo not given): the growth is 116% (inactive).

Turning to `CCOC(=O)c1ccc2[nH]c(-c3ccccc3)cc(=O)c2c1`, the growth was 95.3% (inactive).

On to `COC(=O)c1cc(-c2cccs2)c(C#N)c(N)c1C#N`, for which the growth was 108% (inactive).

For the compound `OCc1nnn(-c2ccccc2)c1CO`, the growth is 89.1% (inactive).

As for `CCOC(=O)C1(Cc2ccccc2)CCN(Cc2cccc(OC)c2O)CC1`, the growth was -11.6% (active).

For the compound `N=C1C(c2nc(-c3ccc(Br)cc3)cs2)=C(O)CN1Cc1cccnc1`, the growth is 72.4% (inactive).

Consider `COC1/C=C/OC2(C)Oc3c(C)c(O)c4c(O)c(c(/C=N/Nc5ccc([N+](=O)[O-])cc5[N+](=O)[O-])c(O)c4c3C2=O)NC(=O)C(C)=C/C=C/C(C)C(O)C(C)C(O)C(C)C(OC(C)=O)C1C` (stereo not given), for which the growth was -1.29% (active).

Turning to `Cc1ccc2c3c(c(=O)[nH]c2c1)C1(C(C#N)=C(N)O3)c2cc(Br)ccc2-c2ccc(Br)cc21`, the growth was 83.7% (inactive).

On to `CCN(CC)CCNC(=O)c1cn2ncnc(Oc3ccc(NC(=O)Nc4ccc(Cl)c(C(F)(F)F)c4)cc3)c2c1C`, for which the growth was -40.8% (active).

As to `CC(C)(C)OC[C@@H]1N=C(c2ccc(Br)cc2)Nc2nc3ccccn3c2C1=O`, the growth was 33.1% (inactive).

For `CCOC(=O)c1c(NC(=O)c2ccc(C(C)C)cc2)sc2c(CN(C)C)c(O)ccc12`, the growth was -34.8% (active).

Consider `CN[C@@]12CC3(C=CC(=O)C=C3)O[C@]1(Cc1ccc(OC)cc1)N(C)C(=O)N2`, for which the growth was 0.452% (active).
